Measured values reported in PubChem BioAssay (EPA / NIEHS).
Results filed as inconclusive are left out. The source made the active and inactive calls. The calls were made as follows: active = hit-call score of the fitted dose curve at least 0.9, where 1 is the maximum; inconclusive = response in the unintended direction; inactive = score below 0.9.

What follows are compounds tested against human Fibroblast Growth Factor Receptor 1 (FGFR1), FGFR1 (gene 2260) (UniProt P11362) (assay: NVS_ENZ_hFGFR1: NovaScreen (NVS) Enzymatic Assay for human Fibroblast Growth Factor Receptor 1 (FGFR1) (AID 2283159);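 as to AC50: hits lower the signal so potencies describe inhibitors of the kinase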).
human Fibroblast Growth Factor Receptor 1 (FGFR1), FGFR1 (gene 2260), sequence (P11362 whole entry, looked up): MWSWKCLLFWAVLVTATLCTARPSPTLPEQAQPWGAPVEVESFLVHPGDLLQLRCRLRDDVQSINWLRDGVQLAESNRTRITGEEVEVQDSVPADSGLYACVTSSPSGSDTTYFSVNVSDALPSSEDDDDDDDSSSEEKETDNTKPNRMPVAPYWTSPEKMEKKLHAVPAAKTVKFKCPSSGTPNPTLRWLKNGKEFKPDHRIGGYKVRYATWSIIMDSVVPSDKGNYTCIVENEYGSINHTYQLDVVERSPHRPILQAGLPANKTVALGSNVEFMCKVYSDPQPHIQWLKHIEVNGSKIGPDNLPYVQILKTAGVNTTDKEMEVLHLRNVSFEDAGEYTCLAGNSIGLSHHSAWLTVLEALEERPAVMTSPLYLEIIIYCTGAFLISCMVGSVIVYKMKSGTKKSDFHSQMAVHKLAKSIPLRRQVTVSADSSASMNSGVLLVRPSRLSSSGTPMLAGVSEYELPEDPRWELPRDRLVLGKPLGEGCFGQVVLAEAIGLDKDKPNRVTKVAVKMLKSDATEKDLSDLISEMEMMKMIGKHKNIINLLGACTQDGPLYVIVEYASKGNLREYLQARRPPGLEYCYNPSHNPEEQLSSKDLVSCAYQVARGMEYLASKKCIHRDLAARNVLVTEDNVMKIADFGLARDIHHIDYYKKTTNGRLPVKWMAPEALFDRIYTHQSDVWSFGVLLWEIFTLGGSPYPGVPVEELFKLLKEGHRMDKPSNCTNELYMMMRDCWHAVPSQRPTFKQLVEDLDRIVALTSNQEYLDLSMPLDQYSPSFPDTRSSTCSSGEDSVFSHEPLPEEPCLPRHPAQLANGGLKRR
Method: NVS_ENZ_hFGFR1 is a biochemical, single-readout assay that uses extracted gene-proteins in a cell-free assay. Measurements were taken 1 hour after chemical dosing in a 384-well plate.NVS_ENZ_hFGFR1 is one of one assay component(s) measured or calculated from the NVS_ENZ_hFGFR1 assay. It is designed to make measurements of enzyme activity, a form of enzyme reporter, as detected with fluorescence intensity signals by Fluorescence and electrophoretic mobility shift technology.Data from the assay component NVS_ENZ_hFGFR1 was analyzed into 1 assay endpoint. This assay endpoint, NVS_ENZ_hFGFR1, was analyzed in the positive analysis fitting direction relative to DMSO as the negative control and baseline of activity. Using a type of enzyme reporter, loss-of-signal activity can be used to understand changes in the enzymatic activity as they relate to the gene FGFR1. Furthermore, this assay endpoint can be referred to as a primary readout, because this assay has produced multiple assay endpoints where this one serves a enzymatic activity function. To generalize the intended target to other relatable targets, this assay endpoint is annotated to the kinase intended target family, where the subfamily is receptor tyrosine kinase.
Binding assays used specific radioligands (tritiated, iodinated) with non-radioactive competitive displacement ligands in agonist or antagonist protocols (as indicated) and various reference compounds and inhibitors to titrate specific binding to receptors and transporters. Most enzyme assays (CYPs, kinases, phosphatases, proteases, HDACs) used recombinant protein and specific substrates (fluorescence mostly, some colorimetric and radioactive) and inhibitors, followed by a biochemical separation of substrate and product. All assays for the biochemical HTS were initially run in duplicate at a single concentration (10 uM for CYP450 assays and 25 uM for all others). […] Each assay was run with positive and negative controls, and concurrent controls on every plate. The follow-up (secondary) screen tested active chemical-pairs in concentration series, as well as a few additional assays not tested in the primary screen, some selected negative inactives, and several cases re-run in the concentration series for confirmatory purposes.

Structure (SMILES) | AC50 | outcome
CC(c1ccc(O)cc1)(c1ccc(O)cc1)c1ccc(O)cc1 | 25 µM (active) | 
Cc1cc2c3c(c1)C(c1ccccc1)=N[C@@H](NC(=O)c1ccncc1)C(=O)N3CC2 |  | inactive
O=S(=O)(O)C(F)(F)C(F)(F)C(F)(F)C(F)(F)C(F)(F)C(F)(F)F |  | inactive
CCCCCCOC(=O)c1ccccc1C(=O)OCCCCCC |  | inactive
c1cc2ccc3cccc4ccc(c1)c2c34 |  | inactive
O=C(O)C(F)(F)C(F)(F)C(F)(F)C(F)(F)C(F)(F)C(F)(F)C(F)(F)C(F)(F)F |  | inactive
CCC(C)c1cc([N+](=O)[O-])cc([N+](=O)[O-])c1O (stereo not given) |  | inactive
O=C(N[C@H]1CN2CCC1CC2)c1cc2ccoc2cn1 |  | inactive
C=CC(=O)NCNC(=O)C=C |  | inactive
CC1=C2C[C@H]3[C@@H](CC=C4C[C@@H](O)CC[C@@]43C)[C@@H]2CC[C@]12O[C@@H]1C[C@H](C)CN[C@H]1[C@H]2C | 21.1 µM (active) | 
ClC(Cl)=C(c1ccc(Cl)cc1)c1ccc(Cl)cc1 |  | inactive
Cc1ccccc1CO[C@@H]1C[C@@]2(C(C)C)CC[C@]1(C)O2 |  | inactive
Clc1ccc(C(c2ccccc2Cl)C(Cl)(Cl)Cl)cc1 (stereo not given) |  | inactive
O=S(=O)(O)C(F)(F)C(F)(F)C(F)(F)C(F)(F)F |  | inactive
Cc1cccc([N+](=O)[O-])c1 |  | inactive
